The record followed here is the supplement of paper PMC3334620.

In all, about 33,000 sequences were measured (“E-score (-0.5 to 0.5)”: median about -0.0059, highest 2% from about 0.26 on). The list comes from a sample in which the highest values are over-represented; it also holds similar and randomly drawn sequences.

The assay deals with T1, Cin5 (UniProt P40917).
T1 sequence: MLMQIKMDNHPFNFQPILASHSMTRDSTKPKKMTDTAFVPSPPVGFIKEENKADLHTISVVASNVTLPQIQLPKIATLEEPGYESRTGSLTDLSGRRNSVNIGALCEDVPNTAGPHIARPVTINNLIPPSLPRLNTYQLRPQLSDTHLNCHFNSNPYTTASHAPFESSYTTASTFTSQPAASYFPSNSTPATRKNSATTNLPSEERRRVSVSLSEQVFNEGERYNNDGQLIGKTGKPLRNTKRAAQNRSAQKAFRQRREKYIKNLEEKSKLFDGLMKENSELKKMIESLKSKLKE
Kind of assay: PBM E-score (8-mer binding enrichment) (E-score (-0.5 to 0.5)); higher = stronger / more preferred TF binding. To be noted: protein concentration: 100 nM; construct: GST-full length. In short, it runs like this: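 The E-score, a modified Wilcoxon-Mann-Whitney statistic, was computed by the Universal PBM Analysis Suite for every ungapped eight-base word pooled with its reverse complement. Scans behind it were normalised with masliner after bound GST-tagged yeast transcription factors were detected with fluorescent anti-GST. The proteins, at about 100-200 nM, had been applied to universal all-10-mer Agilent arrays made double-stranded by primer extension.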
As for CAATGATA, the “PBM E-score” value is 0.182. On to CGACATAG, for which the “PBM E-score” value was found to be 0.00383. With AACAAGTA the figure was 0.0249. For ATAGAATA, the “PBM E-score” value is 0.277. With CTTACGTC the figure was 0.196; with GCTGATTA, 0.279; with CGGATTAC, 0.122. For CACATAGC, the “PBM E-score” value was found to be -0.142.

For ACAACATA, the “PBM E-score” value was found to be 0.268.

GCGCATTA: the “PBM E-score” value was 0.147. For the sequence CTTTTGAC, the “PBM E-score” value is -0.0394.

As for AAAATGGT, the “PBM E-score” value stood at 0.216. To TTAATCAA belongs 0.166; to ACTACTAA, 0.177; to ATAAGCCA, 0.11.

As to GATAGTAA, the “PBM E-score” value worked out at 0.195.

Consider AAACTCAT, for which the “PBM E-score” value was 0.205. AACGCCAA: the “PBM E-score” value was determined as -0.0074. With CATGTAAG the figure was 0.13; with AATATTCG, 0.19; with ATTACGTC, 0.371.

Take AGCCAGTA: the “PBM E-score” value was -0.0197. To CCTAACCC belongs -0.302; to CGTGTAAA, -0.142; to ATGCATCA, 0.287. With AGCTGTAG the figure was 0.139. With AGTACATC the figure was 0.0156; with GTAATTTA, 0.27; with AAAAAATA, 0.213. On to CTGCTTAC, for which the “PBM E-score” value is 0.402. To GGCTGTAA belongs -0.129; to ATCCGTTC, 0.0322. With ATTGATTG the figure was 0.186; with CGCTTAGC, -0.0166. To AACAGCCG belongs -0.0368; to GTTAGTTA, 0.225. On to AAGCTTAC, for which the “PBM E-score” value was determined as 0.282. To GAATACCA belongs 0.207; to GGCTTACA, 0.332. With AACCTAGG the figure was -0.0368; with AAAGCTAC, -0.0407; with AATATTTC, 0.18. With AATGCAAC the figure was 0.0401; with CAAGTCTA, -0.202.

Turning to CCGCACAG, the “PBM E-score” value was -0.0131. With CCTTAACG the figure was -0.0146. With GTAGATAA the figure was 0.28; with CCCGTAAC, -0.0624; with ATAACGAA, 0.294. With CGGACGAA the figure was 0.15; with GGAAACTA, -0.105; with CGCATCTA, 0.271. For ATATTAAC, the “PBM E-score” value worked out at 0.28. To GTTATTAA belongs 0.214. As to AAATAGAC, the “PBM E-score” value was determined as 0.143. To CAGCTATC belongs -0.0573.

Take CCTGCAGC: the “PBM E-score” value worked out at -0.0691.

Turning to ATGTTGTG, the “PBM E-score” value is 0.151. To AGTTTGAA belongs 0.0821; to ATTAATGG, 0.156. To ATCATAAG belongs 0.204; to ATCGTAAC, 0.0852.

For the sequence CAACGCCA, the “PBM E-score” value came out at -0.074.

Regarding TCACCAGA, the “PBM E-score” value was found to be -0.144. For GGCGTGAA, the “PBM E-score” value amounted to -0.183. To ATGCACTA belongs -0.0624. With ACCTACGT the figure was 0.0549; with CCCCGCGA, 0.05; with TATTACGA, 0.257. With CCCGCGCG, the “PBM E-score” value is 0.138. With CTTATCAC the figure was 0.0488; with ACCCACAT, 0.0905; with ACCAATTA, 0.266.

On to AATAGATA, for which the “PBM E-score” value amounted to 0.269. To CTATATAC belongs 0.313; to ATACGTAG, 0.116; to ATGCGCAA, 0.128. As to CCTAGGTA, the “PBM E-score” value was determined as -0.0942. With ATGATCGA, the “PBM E-score” value stood at 0.0882.

In the case of GAGGTCCA, the “PBM E-score” value is -0.14. With TGATAAAA the figure was 0.0968; with CTACTCAG, -0.0922.

Take CAATATAG: the “PBM E-score” value is 0.225. Consider CCCCGGGA, for which the “PBM E-score” value turned out to be 0.0124.

For CATGATTC, the “PBM E-score” value is -0.0303. To CCCGTTCA belongs -0.0227.

As for AATGCTTA, the “PBM E-score” value worked out at 0.276. Regarding CGCCGCAA, the “PBM E-score” value stood at 0.0347.

For the sequence CGGCAGTC, the “PBM E-score” value was 0.0575. To AACGTACT belongs 0.105; to CAAGCACA, -0.0819; to ATTACCAG, 0.18. As for ACAACCCG, the “PBM E-score” value was -0.0389. With CCCGGAGG the figure was -0.377; with CACGGGGG, -0.401; with TCATAAGA, 0.0448. To GGGACCAC belongs -0.174; to GCTAATCA, 0.212. Regarding ATTAATAG, the “PBM E-score” value is 0.272. With GCAAGGAA the figure was -0.0209; with AGAAGGGC, -0.254; with ACTATTAA, 0.162. To TTATTAAA belongs 0.278; to GTATATAC, 0.104. To AAAGAAAA belongs 0.112; to GAGGTGCA, -0.0183. In the case of ATCGCTTA, the “PBM E-score” value stood at 0.0758. With ATATTTTC the figure was 0.31.

As to GCGATAGA, the “PBM E-score” value was 0.0484.

For the sequence TCGAAGAA, the “PBM E-score” value is 0.014.
